Structures are written as SMILES. A number with no mark means an inactive call. Results filed as inconclusive are left out. The source made the active and inactive calls. Unless noted, calls come from the whole dose curve.

Test [1] in a line: Nuclear factor erythroid 2-related factor 2/antioxidant responsive element (Nrf2/ARE) small molecule agonists: qHTS cell viability counter screen in human keratinocytes (AID 1919968; active = well fitted curve in the direction sought with a large enough effect in the repeat runs; an effect the other way counts as inactive or inconclusive; note: nearly all actives have a fitted effect of over 55% in size). Summed up: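 KeratinoSens HaCaT cells, 1,500/well, preincubated 5 h, then exposed to compounds in DMSO for 23 h at 37 C/5% CO2. Viability read as CellTiter-Fluor fluorescence after 1 h, in the same wells as the ARE-luciferase read.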
(In qHTS, concentration-response curves come from the screen itself.)

The nature of test [2]: Nuclear factor erythroid 2-related factor 2/antioxidant responsive element (Nrf2/ARE) small molecule agonists: luciferase reporter gene qHTS assay in human keratinocytes (AID 1919969). Note: nearly all actives have a fitted effect of over 35% in size.
Test [3] addresses Gonadotropin-releasing hormone receptor (Homo sapiens) (UniProt P30968). The test can be described thus: Human gonadotropin-releasing hormone receptor (GnRHR) small molecule agonists, calcium flux assay in GnRHR-HEK293 cells (AID 1920063). Note: nearly all actives have a fitted effect of over 35% in size. In short, it runs like this: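 HEK293 cells stably expressing human GnRHR were dye-loaded for 1 h at 37 C. Compound was added in agonist mode and fluorescence (Ex/Em 480/540) recorded kinetically for 3 min. Fifteen concentrations, triplicates.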

Test [4] addresses KiSS-1 receptor (Homo sapiens) (UniProt Q969F8). Kind of test: Human kisspeptin (KISS1R) small molecule agonists, calcium flux assay in KISS1R-HEK293 cells (AID 1920064; active = well fitted curve in the direction sought with a large enough effect in the repeat runs; an effect the other way counts as inactive or inconclusive). Summed up:
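HEK293 cells stably expressing human KISS1R were loaded with calcium dye for 1 h at 37 C, then given compound; fluorescence (Ex/Em 480/540) was read kinetically for 3 min. Fifteen concentrations, triplicate.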
A general note: Calcium assays in cells follow changes in intracellular calcium, usually with a dye or a luminescent sensor.

A short description of test [5]: G protein-coupled receptor (GPCR) small molecule agonists, calcium flux assay: HEK293 wild type cell line counter screen (AID 1920065). In short, it runs like this:
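Wild-type HEK293 cells plated 18 h, loaded with calcium dye 1 h at 37 C, then compounds added in agonist mode (ATP as positive control). Kinetic fluorescence Ex/Em 480/540 recorded 3 min at 1 sec intervals; 15 concentrations, triplicate.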

Test [6] can be described thus: p53 small molecule agonists, cell-based qHTS assay with human liver microsomes (AID 1963577).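 Note: p53 response element beta-lactamase reporter cells with liver microsomes plus NADPH.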 In short, it runs like this: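 Metabolically competent format: test substances, human liver microsomes and NADPH (both 0.5 mg/mL final) incubated with p53RE-bla cells 16 h at 37 C. Beta-lactamase reporter signal then quantified by fluorescence.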
Test [7] in a line: p53 small molecule agonists, cell-based qHTS assay with rat liver microsomes (AID 1963578). In short, it runs like this: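 Each plate received p53RE-bla cells, then compound, then rat liver microsomes and NADPH (both 0.5 mg/mL final). Plates were held 16 h at 37 C, and beta-lactamase activity was detected with LiveBLAzer over 2 h.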
Test [8] can be described thus: p53 small molecule agonists, cell-based qHTS assay with rat liver microsomes: qHTS cell viability counter screen (AID 1963580). Note: nearly all actives have a fitted effect of over 45% in size. Summed up: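 p53RE-bla HCT-116 cells were exposed 16 h at 37 C to compounds with rat liver microsomes (0.5 mg/mL) and NADPH (0.5 mg/mL). Viability was measured in the same wells as ATP content by CellTiter-Glo luminescence.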
Test [9] is described as follows: p53 small molecule agonists, cell-based qHTS assay: qHTS cell viability counter screen (AID 1963581). Note: nearly all actives have a fitted effect of over 45% in size. Summed up: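 p53RE-bla HCT-116 cells, compounds added 5 h after plating and incubated 16 h at 37 C. Cytotoxicity measured in the same wells as intracellular ATP by CellTiter-Glo luminescence after 30 min at room temperature.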
Test [10] in a line: p53 small molecule agonists, cell-based qHTS assay (AID 1963582; active = well fitted activation curve with a large enough effect in the signal ratio in the repeat runs, not every such curve was filed as active; the % refers to the signal ratio). In short, it runs like this: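 p53RE-bla reporter cells, compounds added in DMSO after 5 h plating, incubated 16 h at 37 C. Beta-lactamase read via 2 h room-temperature LiveBLAzer B/G FRET substrate, fluorescence intensity.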
Test [11] has as its target 5-hydroxytryptamine receptor 2A (Homo sapiens) (UniProt P28223). Kind of test: 5-hydroxytryptamine receptor 2A (HTR2A) small molecule antagonists, cell-based qHTS assay (AID 1963586). Note: nearly all actives have a fitted effect of over 45% in size. Note: potency is the fitted concentration of half-maximal effect. Summed up: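 Antagonist-mode intracellular calcium assay: DOI (4 nM) added after 5 min compound pre-incubation at room temperature to dye-loaded HTR2A-CHO cells. Fluorescence followed for 3 min, sampled every second.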

Test [12] shares this target. The test can be described thus: 5-hydroxytryptamine receptor 2A (HTR2A) small molecule agonists, cell-based qHTS assay (AID 1963587). Note: nearly all actives have a fitted effect of over 30% in size. Summed up: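 CHO cells stably expressing human HTR2A, plated 18 h, loaded with calcium dye 1 h at 37 C. Agonist mode: compounds added and intracellular calcium fluorescence recorded kinetically for 2 min at 1 sec intervals.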
For test [13], the target named is Muscarinic acetylcholine receptor M1 (Homo sapiens) (UniProt P11229). Kind of test: Cholinergic receptor muscarinic 1 (CHRM1) small molecule antagonists, cell-based qHTS assay (AID 1963588). Note: nearly all actives have a fitted effect of over 40% in size. Note: potency is the fitted concentration of half-maximal effect. Summed up: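 CHRM1-CHO calcium-flux assay, antagonist mode. Cells were seeded 18 h, dye-loaded 1 h at 37 C and given compound for 5 min at RT, then acetylcholine was added at 50nM. FDSS fluorescence was read 3 min; 15 concentrations, three runs.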

Test [14] has the same target. Kind of test: Cholinergic receptor muscarinic 1 (CHRM1) small molecule agonists, cell-based qHTS assay (AID 1963589). Note: nearly all actives have a fitted effect of over 35% in size. Summed up: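 CHO cells stably expressing human CHRM1 were loaded with calcium dye for 1 h at 37 C, then compound was added in agonist mode. Intracellular calcium fluorescence was followed kinetically at 1 s intervals. Fifteen concentrations were tested in three independent runs.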

The nature of test [15]: cAMP Responsive Elements (CRE) small molecule agonists, cell-based qHTS assay (AID 1963590). Summed up:
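CRE-bla HEK 293T cells, 2,000/well in DMEM with 10% dialyzed FBS and 25 mM HEPES, pre-incubated 18 h at 37 C, then exposed to compound 3 h at 37 C. Beta-lactamase reporter read with LiveBLAzer B/G FRET substrate after 2 h at room temperature.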

A short description of test [16]: cAMP Responsive Elements (CRE) small molecule antagonists, cell-based qHTS assay (AID 1963591; active = well fitted inhibition curve with a large enough effect in the signal ratio in the repeat runs, not every such curve was filed as active; the % refers to the signal ratio). In short, it runs like this:
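CRE-bla HEK293T cells plated 18 h, then given compound plus NKH477 at 0.25 uM final for 3 h at 37C. Beta-lactamase reporter read with LiveBLAzer B/G FRET substrate after 2 h at room temperature.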

The target of test [17] is Beta-2 adrenergic receptor (Homo sapiens) (UniProt P07550). The test can be described thus: Adrenergic beta2 receptor (ADRB2) small molecule antagonists, cell-based qHTS assay (AID 1963592). Note: series mostly up to about 92 µM; nearly all actives have a fitted effect of over 50% in size. In short, it runs like this:
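Cells (CHO, stable ADRB2 overexpression) incubated 18-20hr at 37C; compounds added from DMSO; agonist mix (1nM isoproterenol, 100uM IBMX, 25uM Ro-20-1724) added; 0.5hr RT; d2-cAMP and anti-cAMP-cryptate added; 1hr RT; 665/615 nm read.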

In test [18] the target is D(2) dopamine receptor (Homo sapiens) (UniProt P14416). The test can be described thus: Dopamine D2 receptor (DRD2) small molecule antagonists, cell-based qHTS assay (AID 1963595; active = well fitted inhibition curve with a large enough effect in the signal ratio in the repeat runs, with a control signal flat; the % refers to the signal ratio). Summed up: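 Stable D2 receptor HEK293 line, 24 h after seeding. Compound preincubated 10 min, then quinpirole (12 nM) with forskolin analogue NKH477 (200 nM), 30 min, room temperature. Detection by time-resolved FRET of cAMP.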

Test [19] shares this target. The test can be described thus: Dopamine D2 receptor (DRD2) small molecule agonists, cell-based qHTS assay (AID 1963594). Note: nearly all actives have a fitted effect of over 35% in size. Summed up:
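HEK293 cells stably expressing human DRD2, pre-treated with PDE inhibitor Ro20-1724 (0.1 mM final) and compound 10 min at room temperature, then stimulated with NKH477 (200nM […]) for 30 min. cAMP read by HTRF (665/620 nm).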

A short description of test [20]: p53 small molecule agonists, cell-based qHTS assay with human liver microsomes: qHTS cell viability counter screen (AID 1963579). Note: nearly all actives have a fitted effect of over 45% in size. In short, it runs like this:
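Tox21 library compounds, delivered from DMSO stocks, were tested on p53RE-bla cells together with 0.5 mg/mL human liver microsomes and 0.5 mg/mL NADPH (final) over 16 h at 37 C; CellTiter-Glo luminescence served as the cytotoxicity measure.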

Chain of Gonadotropin-releasing hormone receptor (Homo sapiens) (P30968 whole entry, looked up): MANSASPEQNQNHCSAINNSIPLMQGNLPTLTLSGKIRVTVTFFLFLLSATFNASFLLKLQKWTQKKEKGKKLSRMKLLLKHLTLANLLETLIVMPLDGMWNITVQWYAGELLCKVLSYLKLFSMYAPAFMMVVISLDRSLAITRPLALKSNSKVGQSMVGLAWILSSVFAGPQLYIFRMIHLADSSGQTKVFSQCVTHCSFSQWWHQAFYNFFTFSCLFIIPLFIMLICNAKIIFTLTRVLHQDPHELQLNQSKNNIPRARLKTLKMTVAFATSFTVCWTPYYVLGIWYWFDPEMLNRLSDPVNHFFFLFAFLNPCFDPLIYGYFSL
Chain of Muscarinic acetylcholine receptor M1 (Homo sapiens) (P11229 whole entry, looked up): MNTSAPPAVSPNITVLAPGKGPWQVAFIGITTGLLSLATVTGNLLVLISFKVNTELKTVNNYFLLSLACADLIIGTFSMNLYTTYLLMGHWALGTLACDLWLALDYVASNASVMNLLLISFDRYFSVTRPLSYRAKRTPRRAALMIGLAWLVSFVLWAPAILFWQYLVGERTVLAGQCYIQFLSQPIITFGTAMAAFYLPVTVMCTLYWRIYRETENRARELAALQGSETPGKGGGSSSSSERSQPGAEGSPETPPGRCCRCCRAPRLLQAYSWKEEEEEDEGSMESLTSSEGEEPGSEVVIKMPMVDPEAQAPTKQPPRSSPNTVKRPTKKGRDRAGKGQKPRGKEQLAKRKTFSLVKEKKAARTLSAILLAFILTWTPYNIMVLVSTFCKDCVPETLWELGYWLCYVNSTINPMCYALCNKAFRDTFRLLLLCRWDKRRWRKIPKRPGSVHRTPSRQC
Chain of D(2) dopamine receptor (Homo sapiens) (P14416 whole entry, looked up): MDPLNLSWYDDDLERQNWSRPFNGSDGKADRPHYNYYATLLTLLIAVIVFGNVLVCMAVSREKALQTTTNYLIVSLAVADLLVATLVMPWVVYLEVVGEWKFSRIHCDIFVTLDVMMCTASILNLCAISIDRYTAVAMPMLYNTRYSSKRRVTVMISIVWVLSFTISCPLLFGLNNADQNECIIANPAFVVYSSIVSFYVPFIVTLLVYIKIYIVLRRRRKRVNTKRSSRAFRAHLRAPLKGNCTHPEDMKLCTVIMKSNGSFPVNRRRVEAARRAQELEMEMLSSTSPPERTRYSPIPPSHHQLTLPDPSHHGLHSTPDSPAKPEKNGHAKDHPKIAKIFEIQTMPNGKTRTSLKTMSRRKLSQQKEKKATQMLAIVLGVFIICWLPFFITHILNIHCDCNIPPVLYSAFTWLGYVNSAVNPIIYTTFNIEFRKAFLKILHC
Chain of KiSS-1 receptor (Homo sapiens) (Q969F8 whole entry, looked up): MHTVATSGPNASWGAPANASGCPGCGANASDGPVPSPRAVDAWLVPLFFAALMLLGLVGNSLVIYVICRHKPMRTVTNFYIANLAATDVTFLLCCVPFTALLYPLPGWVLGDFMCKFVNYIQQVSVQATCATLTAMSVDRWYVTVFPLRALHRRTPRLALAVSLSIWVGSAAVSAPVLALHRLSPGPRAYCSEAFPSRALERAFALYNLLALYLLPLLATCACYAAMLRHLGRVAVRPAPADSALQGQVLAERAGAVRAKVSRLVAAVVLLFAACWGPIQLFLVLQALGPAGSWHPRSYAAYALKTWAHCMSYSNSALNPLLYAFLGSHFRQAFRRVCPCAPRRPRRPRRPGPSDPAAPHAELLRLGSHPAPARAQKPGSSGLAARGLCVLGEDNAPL
Chain of Beta-2 adrenergic receptor (Homo sapiens) (P07550 whole entry, looked up): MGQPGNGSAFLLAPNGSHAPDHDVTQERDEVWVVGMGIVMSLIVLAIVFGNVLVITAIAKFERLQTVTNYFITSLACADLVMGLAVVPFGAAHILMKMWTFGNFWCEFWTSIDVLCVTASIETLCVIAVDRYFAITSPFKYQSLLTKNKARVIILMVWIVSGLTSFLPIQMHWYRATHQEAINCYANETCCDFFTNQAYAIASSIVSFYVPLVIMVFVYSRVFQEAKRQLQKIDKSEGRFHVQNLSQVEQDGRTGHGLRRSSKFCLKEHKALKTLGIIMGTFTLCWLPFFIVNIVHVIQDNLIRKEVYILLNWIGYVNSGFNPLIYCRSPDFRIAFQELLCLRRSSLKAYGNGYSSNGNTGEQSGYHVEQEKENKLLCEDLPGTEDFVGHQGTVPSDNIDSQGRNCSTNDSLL
Chain of 5-hydroxytryptamine receptor 2A (Homo sapiens) (P28223 whole entry, looked up): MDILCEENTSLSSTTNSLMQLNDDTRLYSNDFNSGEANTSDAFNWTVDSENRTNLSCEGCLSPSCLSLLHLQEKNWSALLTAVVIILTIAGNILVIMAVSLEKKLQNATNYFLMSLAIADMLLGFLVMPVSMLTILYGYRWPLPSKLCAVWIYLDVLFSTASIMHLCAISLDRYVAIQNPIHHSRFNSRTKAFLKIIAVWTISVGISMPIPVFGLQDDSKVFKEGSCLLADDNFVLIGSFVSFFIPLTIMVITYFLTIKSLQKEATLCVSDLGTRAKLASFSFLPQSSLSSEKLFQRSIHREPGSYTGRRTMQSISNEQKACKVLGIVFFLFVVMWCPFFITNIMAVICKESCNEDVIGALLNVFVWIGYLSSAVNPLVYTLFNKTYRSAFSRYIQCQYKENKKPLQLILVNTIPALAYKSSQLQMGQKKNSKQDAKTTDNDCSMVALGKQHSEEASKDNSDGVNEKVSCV

`CCC(CC)C(=O)O`: the Potency result in [1], in [2], in test [3], in [6], in test [7] and in test [8] was “inactive” throughout. For the same compound, the Potency result in test [9], in test [10], in test [11], in test [12], in test [13] and in test [14] was “inactive” each time. Moreover, the Potency result in test [15], in test [16], in [17] and in test [18] was “inactive” throughout. In addition, the result in [4] and in [5] was inactive.
Take `CC(C)CC(C)CC(C)CC(C)COC(=O)c1ccccc1C(=O)OCC(C)CC(C)CC(C)CC(C)C` (stereo not drawn): the Potency result in test [1], in [2], in test [3], in test [6], in [7] and in [8] was “inactive” in each case. Also, the Potency entry in [9], in test [10], in [11], in test [12], in test [13] and in [14] was “inactive” in each case. Further, the Potency result in [15], in test [16], in [17], in test [19] and in [18] was “inactive” throughout. For the same compound, the outcome in test [4] and in [5] was inactive.
Consider `CCCCOCCOC(=O)CCCCCCCCC(=O)OCCOCCCC`, for which the Potency entry in test [1], in test [2], in [3], in test [6], in test [7] and in test [8] was “inactive” throughout. Moreover, the Potency entry in [9], in test [10], in test [11], in test [12], in test [13] and in [14] was “inactive” in each case. Moreover, the Potency result in test [15], in [16], in [17], in test [19] and in test [18] was “inactive” throughout. In addition, the result in test [4] and in test [5] was inactive.
Regarding `CCOC(=O)CCc1ccccc1`, the Potency entry in [1], in [2], in [3], in [6], in test [7] and in test [8] was “inactive” in each case. In addition, the Potency entry in test [9], in test [10], in [11], in test [12], in [13] and in test [14] was “inactive” throughout. Moreover, the Potency result in test [15], in [16], in test [17], in test [19] and in [18] was “inactive” in each case. Also, the result in [4] and in test [5] was inactive.
With `CN(C)CCN(Cc1ccc(Cl)cc1)c1ccccn1`, the Potency result in test [1], in [2], in test [3], in test [6], in test [7] and in test [8] was “inactive” in each case. Further, the Potency entry in [9], in test [10], in [12], in test [14], in test [15] and in [16] was “inactive” throughout. The Potency entry in [17], in test [19] and in test [18] was “inactive” in each case. Besides, the result in test [4] and in test [5] was inactive. The values for the Potency in test [11] and in test [13] were 8.18 µM (active) and 7.29 µM (active), respectively.
For the compound `COC(=O)c1ccc(OC)cc1`, the Potency entry in test [1], in test [2], in test [3], in test [6], in test [7] and in test [8] was “inactive” each time. The Potency result in test [9], in test [10], in [11], in [12], in [13] and in test [14] was “inactive” throughout. In addition, the Potency entry in test [15], in test [16], in test [19] and in test [18] was “inactive” throughout. In addition, the outcome in test [4] and in test [5] was inactive.
Consider `COc1ccc(/C=C/S(=O)(=O)NC(=O)c2ccc(C)cc2Cl)cc1`, for which the Potency entry in test [1], in [2], in [3], in test [6], in test [7] and in [20] was “inactive” throughout. Moreover, the Potency entry in test [11], in test [12], in [13], in [14], in test [15] and in test [17] was “inactive” in each case. The Potency entry in test [19] and in test [18] was “inactive” each time. Also, the outcome in test [4] and in test [5] was inactive.

The values are drawn from PubChem BioAssay (Tox21).
